NTMT1 inh: inhibitors of human N-terminal methyltransferase NTMT1. Potency, µM (doses to about 114 µM), most hits filed as inhibitors. AID 1645870. Q9BV86. 2.5% of 59,000 active. NTMT1 MTase-Glo SAH luminescence, purified enzyme; also: nearly all actives have a fitted effect of over 65% in size
Target sequence (Q9BV86 whole entry, looked up): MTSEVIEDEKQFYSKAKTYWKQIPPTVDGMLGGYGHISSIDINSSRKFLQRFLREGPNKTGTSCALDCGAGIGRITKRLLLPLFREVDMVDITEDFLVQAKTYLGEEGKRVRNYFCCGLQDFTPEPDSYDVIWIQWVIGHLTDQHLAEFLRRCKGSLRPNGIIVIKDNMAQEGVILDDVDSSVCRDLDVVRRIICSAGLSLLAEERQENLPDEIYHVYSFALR
GALK inhibitor: GALK (human) enzyme inhibition. Potency, µM (top dose mostly 57.5 µM), actives largely listed as inhibitors. 44,000 tested, under 10 active. AID 1347072. recombinant GALK, Kinase-Glo ATP luminescence, 1 h
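5 nM GALK with 35 µM ATP and 100 µM galactose in HEPES pH 8.0, MgCl2, NaCl, DTT, BSA; 1 h RT reaction, remaining ATP detected by Kinase-Glo Plus luminescence after 10 min; qHTS concentration series.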
B2AR arrestin ag: beta-arrestin recruitment by human beta2-adrenergic receptor ligands; AID 1347077; Potency, µM (highest dose often 46.1 µM), usual class: activators; HTLA Tango cells, beta-arrestin recruitment, luciferase luminescence, 18 h; P07550; 44,000 tested, under 10 active
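Receptor–beta-arrestin recruitment read by tTA-responsive luciferase: compound titrations (up to 46 µM) incubated 18 h with Tango cells, then luminescent substrate 15 min at room temperature. Concentration-response fits classified by r2, efficacy and activity.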
GPR32 ag: activates human resolvin D1 receptor GPR32; CHO-K1 GPR32 beta-arrestin PathHunter luminescence, 90 min; zero percent set by DMSO-only wells; activation, % at 76.9 µM; 2.5% of 48,000 active;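 active = activation of at least 60% and not above a set upper limit, about 1 call in 100 departs from these limits; inconclusive = activation of 40% to 60%, or above that upper limit; inactive = activation under 40%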
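GPR32 activation in stably transfected CHO-K1 cells, detected as beta-arrestin recruitment by enzyme-fragment complementation. Compound exposure: 90 min, 37 °C.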
GALC G270D up: enhancers of human galactocerebrosidase G270D mutant activity in cells; P54803; 145M-Twi-hGALC-G270D cells (Twitcher mouse brain line with human GALC G270D), HMU-beta-Gal fluorescence, 48 h; Potency, µM (top dose mostly 57.5 µM), hits mostly activators; 0.1% of 45,000 active; AID 1159614; also: nearly all actives have a fitted effect of over 65% in size
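Mutant human GALC (G270D), stably expressed in a Twitcher mouse brain cell line lacking endogenous GALC, is measured in live-treated cells via 6-hexadecanoylamino-4-methylumbelliferyl-β-galactoside hydrolysis (0.1 mM final, pH 5.2) with fluorescent detection.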
DYRK1A KinaseGlo: human DYRK1A kinase inhibition by ATP depletion readout | shares compounds with NTMT1 inh | recombinant DYRK1A, Kinase-Glo ATP depletion luminescence | Potency, µM (top dose mostly 76.9 µM), hits mostly inhibitors | 80% of 100 active | AID 2705
CLK4 KinaseGlo: inhibits human CLK4 kinase in Kinase-Glo confirmation. 90% of 90 active. shares compounds with NTMT1 inh. Potency, µM (top dose mostly 76.9 µM), hits mostly inhibitors. recombinant Clk4, Kinase-Glo ATP luminescence, 4.5 h
NNMT counter: blocks human NNMT methyltransferase | shares compounds with NTMT1 inh | NNMT MTase-Glo luminescence, SAH detection | Potency, µM (doses to about 57.1 µM), usual class: inhibitors | 10% of 120 active | AID 1645878
Target sequence (P40261 whole entry, looked up): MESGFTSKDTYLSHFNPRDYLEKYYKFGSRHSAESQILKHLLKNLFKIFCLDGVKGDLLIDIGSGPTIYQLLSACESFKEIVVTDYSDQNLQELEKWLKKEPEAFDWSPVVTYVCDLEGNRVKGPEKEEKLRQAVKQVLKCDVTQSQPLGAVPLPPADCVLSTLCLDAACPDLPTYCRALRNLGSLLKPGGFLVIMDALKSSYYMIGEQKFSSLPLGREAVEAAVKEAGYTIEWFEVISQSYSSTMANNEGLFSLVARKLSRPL
Of the large screens only hits and unclear results are named; the others gave an inactive call (follow-up assays come after a bar, where shown); ! = not active in a repeat. In the library only some 3.6% were active in any assay of this set; here they are far more common. Unless noted, calls follow the shape of the dose curve; as a rule, active = well fitted curve in the direction sought with a large enough effect; inconclusive = small, poorly fitted or top-dose-only effect, or another doubt; inactive = no such curve, though single readings can be large; an effect the other way counts as inactive or inconclusive.

CCOc1ccc(NC(=O)Cn2c(=O)cc(C)c3c(C)nn(C)c32)cc1	none
CCNC(=O)c1ccc(-c2ccc3ncnc(NCCc4cnc[nH]4)c3c2)o1	none (no result: GALK inhibitor, B2AR arrestin ag, GPR32 ag, GALC G270D up) | CLK4 KinaseGlo 1.3µM
CCC(=O)N1CCc2cc(S(=O)(=O)CCC(=O)NCc3ccc(OC)cc3)ccc21	none
Cc1ccc(F)cc1S(=O)(=O)N[C@@H]1CCN(Cc2ccc(OC(C)C)cc2)C1	NTMT1 inh inconclusive (no result: GALK inhibitor, B2AR arrestin ag, GPR32 ag, GALC G270D up) | NNMT counter inactive
CC(=O)c1cccc(NC(=O)CN2C(=O)c3cccnc3Sc3ccccc32)c1	none
Cc1nc(C)c(-c2ccc3ncnc(NCCc4cnc[nH]4)c3c2)s1	NTMT1 inh inconclusive (no result: GALK inhibitor, B2AR arrestin ag, GPR32 ag, GALC G270D up) | DYRK1A KinaseGlo 26µM
COc1ccc(-c2ccc3ncc4c(c3c2)n(-c2ccc(N3CCNCC3)c(C(F)(F)F)c2)c(=O)n4C)cn1	NTMT1 inh 16µM! (no result: GALK inhibitor, B2AR arrestin ag, GPR32 ag, GALC G270D up) | NNMT counter inactive
Cc1cccc(NC(=O)c2sc3nc4c(cc3c2N)CN(Cc2ccccc2)CC4)c1	none
COc1ccc2c(CNCCc3ccco3)c(C(=O)O)n(Cc3ccc(F)cc3)c2c1	none
CCOC(=O)c1ccc(-c2ccc3ncnc(NCCc4cnc[nH]4)c3c2)o1	NTMT1 inh inconclusive (no result: GALK inhibitor, B2AR arrestin ag, GPR32 ag, GALC G270D up) | DYRK1A KinaseGlo 1.6µM
CCOC(=O)c1cnc2ccc(C)cc2c1NCCc1ccc(OC)c(OC)c1	none
CCC(=O)N1CCOc2c(cc(-c3cc(OC)cc(OC)c3)cc2C(=O)N[C@H]2CCCN(C)C2)C1	none (no result: GALK inhibitor, B2AR arrestin ag, GPR32 ag, GALC G270D up)
COc1ccccc1-c1nc(SCC(=O)c2ccccc2)n[nH]1	GPR32 ag inconclusive
CCOC(=O)c1c(C)oc2nc(C)nc(NCc3ccc(Cl)cc3)c12	NTMT1 inh inconclusive
OCc1ccc(-c2ccc3ncnc(NCCc4cnc[nH]4)c3c2)o1	NTMT1 inh inconclusive (no result: GALK inhibitor, B2AR arrestin ag, GPR32 ag, GALC G270D up) | DYRK1A KinaseGlo 23µM
O=C(O)c1ccc(-c2ccc3ncnc(NCCc4cnc[nH]4)c3c2)o1	none (no result: GALK inhibitor, B2AR arrestin ag, GPR32 ag, GALC G270D up) | DYRK1A KinaseGlo 9.2µM

Compound activity: PubChem BioAssay, National Center for Advancing Translational Sciences (NCATS)
